High-throughput results: PubChem, National Center for Advancing Translational Sciences (NCATS)
HttQ103 aggreg – qHTS Multiplex Assay to Identify Dual Action Probes in a Cell Model of Huntington: Aggregate Formation (GFP). Potency, µM (series often up to 46.1 µM), for the others: at the highest dose activity change, negative = inhibition, usual class: inhibitors. AID 1688, 2009. 220,000 tested, 1.1% active. PC12 HttQ103-GFP aggregates, Acumen cytometry, 40 h; further: on the % scale 0 is the no-effect control and ±100 the full control effect; nearly all actives have a fitted effect of over 60% in size
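Aggregate formation scored by laser-scanning cytometer (488 excitation, 500–530 emission) in lysed PC12 cells expressing Q103-GFP after 100 nM tebufenozide induction; library tested in dose series, with ATPLite reagent added in the multiplex.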
LMNA splice mod – qHTS Assay for Modulators of Lamin A Splicing; HeLa LMNA splicing GFP/RFP minigene ratio, 48 h; Potency, µM (top dose mostly 46.1 µM), for inactives: top-dose ratio change, negative = inhibition, usual class: inhibitors; 200,000 tested, 0.01% active; active means well fitted inhibition curve with a large enough effect in the signal ratio, with a control signal flat, not every such curve was filed as active; inconclusive means small, poorly fitted or top-dose-only effect, or effect the other way, or a change in a side signal; the % refers to the signal ratio; further: on the % scale 0 is the no-effect control and ±100 the full control effect
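S3 HeLa stable clones carrying a lamin A-EGFP splicing minigene plus DsRed2 were seeded at 600 cells/well in Opti-MEM with 2% FBS, pin-dosed and incubated 48 h at 37°C. Acumen cytometry (488 nm) gave the GFP/RFP total-intensity ratio.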
KinaseGlo FLuc – Counterscreen for Luciferase (Kinase-Glo TM) Inhibition. Luciferin 4-monooxygenase (Photuris pensylvanica), Q27757. Kinase-Glo luciferase, ATP luminescence, 8 min. Potency, µM (top dose mostly 38.3 µM), for inactives: at the highest dose activity change, negative = inhibition, most hits filed as inhibitors. 200,000 tested, 0.28% active. AID 1379, 2008; further: on the % scale 0 is the no-effect control and ±100 the full control effect; nearly all actives have a fitted effect of over 60% in size
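Kinase-Glo luciferase light output from ATP and luciferin was measured with 10 uM ATP, within the enzyme's linear range. Buffer: 50 mM imidazole pH 7.2, 50 mM KCl, 7 mM MgCl2, 0.01% Tween 20, 0.05% BSA; luminescence read after 8 min at ambient temperature.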
HPGD block – qHTS Assay for Inhibitors of HPGD (15-Hydroxyprostaglandin Dehydrogenase) | 150,000 tested, 4.3% active | Potency, µM, without a hit: top-dose activity change, negative = inhibition, hits mostly inhibitors | AID 894, 2007 | 15-hydroxyprostaglandin dehydrogenase [NAD(+)] (Homo sapiens), P15428 | purified HPGD, NADH fluorescence kinetic, PGE2 substrate; active means well fitted inhibition curve with a large enough effect, not every such curve was filed as active; inconclusive means small, poorly fitted or top-dose-only effect, or another doubt; inactive means no such curve, though single readings can be large or run the other way; further: on the % scale 0 is the no-effect control and ±100 the full control effect
Target sequence (P15428 whole entry, looked up): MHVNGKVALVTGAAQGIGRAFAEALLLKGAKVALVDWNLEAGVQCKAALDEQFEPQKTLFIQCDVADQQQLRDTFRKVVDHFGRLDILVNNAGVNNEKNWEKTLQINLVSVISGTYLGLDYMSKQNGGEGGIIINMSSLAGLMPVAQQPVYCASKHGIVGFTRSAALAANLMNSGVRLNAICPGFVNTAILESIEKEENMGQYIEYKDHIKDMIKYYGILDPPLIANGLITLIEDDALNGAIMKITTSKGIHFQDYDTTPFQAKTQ
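20 nM HPGD preincubated 15 min at room temperature with compound in 50 mM Tris-HCl pH 8, 0.01% Tween 20. Started with 1 mM NAD+ and 30 uM prostaglandin E2; NADH fluorescence (360/450 nm) read 5 times over 30-s intervals, last minus first.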
ALDH1A1 block – qHTS Assay for Inhibitors of Aldehyde Dehydrogenase 1 (ALDH1A1); Purified ALDH1A1, NADH fluorescence, propionaldehyde substrate; Potency, µM (doses to about 75.3 µM), without a hit: top-dose activity, negative = inhibition, most hits filed as inhibitors; 220,000 tested, 7.3% active; active means well fitted inhibition curve with a large enough effect, not every such curve was filed as active; inconclusive means small, poorly fitted or top-dose-only effect, or another doubt; inactive means no such curve, though single readings can be large or run the other way;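 further: plate controls were no enzyme wells and a reference inhibitor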
Target sequence (P00352 whole entry, looked up): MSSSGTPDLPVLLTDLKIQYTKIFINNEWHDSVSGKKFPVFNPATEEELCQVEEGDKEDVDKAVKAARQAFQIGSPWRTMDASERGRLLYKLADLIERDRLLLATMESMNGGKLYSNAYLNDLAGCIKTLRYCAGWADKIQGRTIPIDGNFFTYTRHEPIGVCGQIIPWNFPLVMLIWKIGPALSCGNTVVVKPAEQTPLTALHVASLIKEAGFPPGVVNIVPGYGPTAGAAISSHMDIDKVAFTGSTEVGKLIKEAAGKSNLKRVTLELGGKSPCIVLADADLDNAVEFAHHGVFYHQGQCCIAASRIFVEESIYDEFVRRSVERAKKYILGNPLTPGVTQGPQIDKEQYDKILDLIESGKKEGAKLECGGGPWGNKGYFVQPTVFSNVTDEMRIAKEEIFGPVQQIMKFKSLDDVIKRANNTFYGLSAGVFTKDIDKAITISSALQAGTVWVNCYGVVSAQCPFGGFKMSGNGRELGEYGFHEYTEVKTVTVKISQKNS
HTT cytoprotect – qHTS Multiplex Assay to Identify Dual Action Probes in a Cell Model of Huntington: Cytoprotection (ATP) | AID 1471, 2008 | PC12 HTT-Q103 induced, cytoprotection, ATP luminescence, 40 h | Potency, µM (highest dose often 56.4 µM), for the others: cytoprotection (ATP increase), hits mostly activators | 230,000 tested, 0.14% active; further: % of control where 0% means no effect; nearly all actives have a fitted effect of over 45% in size
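Readout: ATPlite luminescence (ATP level). Model: stable PC12, inducible Htt exon1 Q103-GFP. Inducer: tebufenozide, 100 nM final. Compounds: dose series. No G418 in medium.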
The depositor's hits bear a star; ? = inconclusive; / = no result given; [ ] = another dose, or the depositor's remark. This is a sample that favours compounds with a hit; in the whole collection about 9% have one here. Unless noted, the call rests on the fitted dose curve; in most records, active means well fitted curve in the direction sought with a large enough effect; inconclusive means small, poorly fitted or top-dose-only effect, or another doubt; inactive means no such curve, though single readings can be large; an effect the other way counts as inactive or inconclusive. Potency means the concentration at half of the fitted maximal effect.

SMILES | HttQ103 aggreg | LMNA splice mod | KinaseGlo FLuc | HPGD block | ALDH1A1 block | HTT cytoprotect
N#Cc1cc2c([nH]c1=S)CCCCCC2 | -7% | 8% | 1% | 7.9µM* | 10µM* | 12%
CCN(CC)S(=O)(=O)c1ccc(C)c(NC(=S)NNC(=O)C2CC2)c1 | -3% | -1% | -3% | -18% | 8.9µM* | ?
Cc1ccc(NCc2ccc(O)c3ncccc23)cc1 | -37%[9.22 µM] | / | -5% | / | 3% | ?
CSc1nncc(/C(C)=N\Nc2cccc(C)c2)n1 | 17% | 9% | -7% | -13% | 8.9µM* | 1%
O=C(c1ccccc1)C(Sc1ncn[nH]1)c1ccccc1 (centres undefined) | -7% | -7% | -2% | 40µM* | ? | 16%[10 µM]
COc1ccc(/C=N/Nc2ncc(Br)cn2)c(OC)c1 | ? | / | 1% | / | 0% | 3.5µM*
COc1ccc(NC(=O)C2CCCN(S(=O)(=O)c3cn(C)cn3)C2)cc1Cl (centres undefined) | / | 0%[46 µM] | / | / | / | /
CCn1c(N2CCN(S(=O)(=O)c3ccccc3C(F)(F)F)CC2)nc2ccccc21 | ? | ? | / | / | -1% | -35%
O=C(Nc1ccccc1)c1cnc2ccccc2n1 | -21% | -7% | -8% | -12% | -13% | /
COc1ccc(-n2c(CN3CCN(Cc4ccccc4)CC3)nc3ccc([N+](=O)[O-])cc3c2=O)c(OC)c1 | -2% | / | 2% | / | 20µM* | -25%
C=CCn1c(=S)[nH]c2sccc2c1=O | 1% | 8%[46 µM] | 1% | / | 32µM* | -14%
COc1ccc(C(CCO)NC(=O)c2cccs2)cc1OC (centres undefined) | -1% | / | 1% | / | -4% | -11%
CC(C)(C)CC(=O)O/N=C(\N)c1ccccn1 | -8% | -9% | -16% | -2% | -5% | 12%[10 µM]
CCOc1ccc(C(=O)Nc2nc3ccccc3[nH]2)cc1OCC | 13µM* | -5%[46 µM] | -1% | / | -3% | -5%[10 µM]
Cc1cc(OC(=O)c2ccco2)c2c(C)cc(=O)oc2c1 | -8% | 7% | -2% | -12% | ? | -43%
CN1CCN(C(=S)c2cn(Cc3ccccc3F)c3ccccc23)CC1 | -11% | -7%[46 µM] | -1% | / | -5% | ?
CCOC(=O)CSc1nc2ccccc2c(=O)n1CC | -22% | -7% | 4% | -13% | -4% | -10%[0.074 µM]
COc1cc(C(=O)NC(=S)NNC(=O)c2ccc3c(c2)OCO3)cc(OC)c1OC | -2%[9.22 µM] | / | / | / | / | 12%[10 µM]
Cc1ccccc1-n1nnnc1SC(C)C(=O)NC1CCCc2ccccc21 (centres undefined) | 7% | -14% | 2% | -12% | 4.5µM* | 31%[10 µM]
C/C(CC(=O)Nc1ccccc1Cl)=N\NC(=O)C(=O)NCCO | -26% | 11%[46 µM] | -3% | / | 10µM* | 3%
NS(=O)(=O)c1ccc(CCNC(=O)CSc2nc3ccccc3c(=O)n2CCC(=O)N2CCCCC2)cc1 | -1% | / | -5% | / | 7.9µM* | -37%
Cc1ccc(C(=O)CCC(=O)N2CCN(C(=O)c3ccco3)CC2)cc1 | 1% | 4%[46 µM] | 1% | / | 22µM* | -10%
CCOC(=O)Cn1nnc(-c2ccc(OCC(C)C)cc2)n1 | 3% | 3% | 10% | -6% | 3% | -11%
CC1CN(C(=O)c2cc3cc([N+](=O)[O-])ccc3oc2=O)CC(C)O1 (centres undefined) | 7%[9.22 µM] | ? | 1% | / | ? | -1%[10 µM]
CCOC(=O)c1cc(NC(=O)CSCCO)ccc1Cl | 17% | 1% | 2% | -4% | 22µM* | -12%
SMILES | HttQ103 aggreg | LMNA splice mod | KinaseGlo FLuc | HPGD block | ALDH1A1 block | HTT cytoprotect
CCOC(=O)c1ccc(N2C(=O)C3C(C2=O)C(C(=O)c2ccc(Cl)cc2)N2CCCC32)cc1 (centres undefined) | ? | -12% | 0% | 2.2µM* | 13µM* | -20%[0.074 µM]
Cc1cc(C)c(C#N)c(SCC(=O)N2CCN(Cc3ccccc3)CC2)n1 | ? | -3% | 5% | -21% | 20µM* | -12%
COc1cc(/C=N/NC(=O)c2cc3ccccc3cc2O)ccc1OCCN1CCCCC1 | 20µM* | ? | 0% | ? | 2% | /
O=c1nc(-c2ccccc2)c2ccccc2[nH]1 | 18% | 4% | 15% | ? | ? | -19%[10 µM]
CCc1cc(=O)oc2cc(C)cc(OC(=O)c3ccco3)c12 | -32% | -16% | 4% | 0% | 10µM* | -22%[0.074 µM]
Cc1c(Br)c([N+](=O)[O-])nn1CC(=O)Nc1sc2c(c1C(=O)OC(C)C)CCCC2 | -5% | 1% | -8% | -24% | -10% | -13%
CCCCOc1ccc(CNC(=O)c2ccc(-c3nc(CN4CCc5ccccc54)c(C)o3)cc2)cc1 | / | 18%[46 µM] | / | / | / | /
COC(=O)c1c(NC(=O)COC(=O)c2ccc(Cl)cc2[N+](=O)[O-])sc2c1CCCCC2 | 7% | -8% | 1% | -13% | 1% | ?
N#C/C(=C\Nc1ccc2c(c1)OCCO2)c1nc(-c2ccccc2)cs1 | -7% | -4% | 2% | -5% | 6% | 2%[10 µM]
Cc1cc(C)nc(SCc2ccc(C(=O)NN=C3C4CC5CC(C4)CC3C5)cc2)n1 | -9% | -6% | -5% | -10% | 3.5µM* | 0%[10 µM]
O=C(c1ccc(NS(=O)(=O)c2cccs2)cc1)N1CCN(c2ccccc2Cl)CC1 | -24% | -22%[46 µM] | 2% | / | ? | 13%[10 µM]
COc1ccccc1C(=O)NCC(=O)N/N=C/c1cc(Br)ccc1OC(=O)/C=C\c1ccco1 | 2% | ? | 3% | -22% | -12% | /
O=C1C(c2ccncc2)=C(O)c2ccccc21 | -1% | 0% | -21% | -19% | ? | -35%[10 µM]
COC(=O)c1ccc(N2C(=O)CC(N3CCN(C(=O)c4ccco4)CC3)C2=O)cc1 (centres undefined) | 9% | -9% | -3% | -1% | 13µM* | 5%[10 µM]
O=C(O)CC(C(=O)O)c1cn(Cc2ccccc2)c2ccccc12 (centres undefined) | -12% | 0% | -1% | -11% | 11µM* | -19%
COc1cc(NC(=O)C2=C(N3CCOCC3)/C(=C\c3ccc(N(C)C)cc3)CCC2)cc(OC)c1OC | 29% | ? | -3% | -8% | 18µM* | /
